In PubChem BioAssay (EPA / NIEHS):
“And” between values parts separate entries of the source, which are not always exact repeats. Equal entries are not always repeated. The source made the active and inactive calls. How the source made its calls: active means hit-call score of the fitted dose curve at least 0.9, where 1 is the maximum; inactive means score below 0.9.

read-out: Macrophage colony-stimulating factor (MCSF), CSF1 (gene 1435); assay: BSK_LPS_MCSF: BioMAP Diversity Plus: LPS Assay for Macrophage colony-stimulating factor (MCSF) Biomarker Activity (AID 2283083); conditions: primary human HUVEC with PBMC; actives raise or lower the signal
Experimental: BSK_LPS is a cell-based, multiplexed-readout assay that uses umbilical vein endothelium and peripheral blood mononuclear cells, a human vascular primary cell co-culture, with measurements taken at 24 hours after chemical dosing in a 96-well plate.BSK_LPS_MCSF is an assay component measured in the BSK_LPS assay. It measures M-CSF antibody related to regulation of gene expression using ELISA technology.Data from the assay component BSK_LPS_MCSF was analyzed into 1 assay endpoint. This assay endpoint, BSK_LPS_MCSF, was analyzed with bidirectional fitting relative to DMSO as the negative control and baseline of activity. Using a type of binding reporter, gain or loss-of-signal activity can be used to understand changes in the signaling as they relate to the gene CSF1. Furthermore, this assay endpoint can be referred to as a primary readout, because this assay has produced multiple assay endpoints where this one serves a signaling function. To generalize the intended target to other relatable targets, this assay endpoint is annotated to the cytokine intended target family, where the subfamily is colony stimulating factor.
The levels of cell surface (or secreted, indicated by the prefix "s") biomarker endpoints were measured by ELISA. Overt cytotoxicity to cells in confluent adherent cultures (all systems other than the BT system) was assessed by measuring total protein levels using sulforhodamine B (SRB) staining in parallel cultures at the time of biomarker measurements, indicated as SRB endpoints. For proliferation assays for adherent cell types, individual cell types are cultured at sub-confluence and relative cell numbers quantified by SRB staining at time points optimized for each system (48 h: 3C and CASM3C systems; 72 h: BT and HDF3CGF systems; 96 h: SAg system). SRB was performed by staining cells with 0.1% SRB after fixation with 10% TCA and reading wells at 560 nm.Viability and proliferation of PBMC (T cells) was quantified by Alamar Blue reduction for the SAg and BT systems. For PBMC viability (referred to as PBMC Cytotoxicity within the assay endpoint names), cells were plated (75,000/well in a 96-well plate) and then chemical samples added for 1 h before addition of activators, SEB and TSST-1 (20 ng/mL final concentration each). Cells were incubated for 90 h. Then, Alamar Blue (20 uL/well) (Invitrogen, Cat DAL1100) was added for 6 h, and the plates were read with a fluorescence microplate reader at 546/580 nm (excitation/emission). For PBMC proliferation, cells were plated and activated as above but incubated for only 16 h prior to addition of Alamar Blue. Plates were read after 6 h.

Structure (SMILES) | AC50 | outcome
O=S1(=O)CC(Cl)(Cl)C(Cl)(Cl)C1 | 710 nM (active) | 
C=C(C)C(N)=O |  | inactive
CCOC(=O)C=Cc1ccccc1 |  | inactive
CCCCCCCCCCCCS | 31400 nM (active) | 
C=C(F)C(=O)OC(C(F)(F)F)C(F)(F)F |  | inactive
O=C(O)C(F)(F)OC(F)(F)C(F)(F)OC(F)(F)C(F)(F)C(F)(F)C(F)(F)F |  | inactive
Nc1ccc(N)c([N+](=O)[O-])c1 |  | inactive
CC1(C)[C@H](C=C(Cl)Cl)[C@H]1C(=O)OCc1cccc(Oc2ccccc2)c1 |  | inactive
CC=CC(=O)C1=C(C)C=CCC1(C)C |  | inactive
c1ccc(OCCOc2ccccc2)cc1 |  | inactive
CC(=O)CCC=C(C)CCC=C(C)C |  | inactive
C=CC(=O)OCC(CO)(COC(=O)C=C)COC(=O)C=C | 379 nM (active) | 
OCC(F)(OC(F)(F)C(F)(OC(F)(F)C(F)(F)C(F)(F)F)C(F)(F)F)C(F)(F)F (stereo not given) |  | inactive
CCCO[Si](OCCC)(OCCC)OCCC |  | inactive
CCCCCCCC1CCCC1=O (stereo not given) |  | inactive
CC(=O)c1ccc(C)cc1 |  | inactive
CCCCCCCCCC(=O)OCC |  | inactive
CC(=O)OC(C)(C)C1CC=C(C)CC1 (stereo not given) |  | inactive
CC(C)CCCC(C)(C)O |  | inactive
C[C@]12CC[C@@H]3c4ccc(O)cc4CC[C@H]3[C@@H]1CC[C@@H]2O |  | inactive

Structure (SMILES) | AC50 | outcome
CCCCN(CCO)CCO |  | inactive
CC1=CC(C)C(C=O)C(C)C1 (stereo not given) (tested in a mixture with another compound) |  | inactive
CC(C)(CO)CO |  | inactive
O=S(=O)(O)C(F)(F)C(F)(F)OC(F)(F)C(F)(F)F |  | inactive
OCCN1CCOCC1 |  | inactive
C=C1CC/C=C(\C)CC[C@@H]2[C@@H]1CC2(C)C | 31600 nM (active) | 
CCC(=O)OCC=Cc1ccccc1 |  | inactive
CCOC(=O)CCCCCCCCC(=O)OCC |  | inactive
COC(=O)c1ccc(C(=O)OC)cc1 |  | inactive
O=C1OC2(c3ccc(O)cc3Oc3cc(O)ccc32)c2ccccc21 |  | inactive
CC(C)(C)c1cccc(O)c1 |  | inactive
CC(=O)OCC=C(C)CCC=C(C)CCC=C(C)C |  | inactive
CCn1cc(C(=O)O)c(=O)c2ccc(C)nc21 |  | inactive
CC/C(=C(\c1ccccc1)c1ccc(OCCN(C)C)cc1)c1ccccc1 | 15.3 µM (active) and 8.1 µM (active) | 
NC(=O)c1c(Cl)cccc1Cl |  | inactive
COc1ccccc1NC(=O)CC(C)=O |  | inactive
CCCCOCCOCCO |  | inactive
C=C(C)C(=O)OCCC(F)(F)C(F)(F)C(F)(F)C(F)(F)C(F)(F)C(F)(F)C(F)(F)C(F)(F)F |  | inactive
CC(C)Cc1ccc(C(C)C(=O)O)cc1 (stereo not given) |  | inactive
O=C(O)C(F)(F)C(F)(F)C(F)(F)C(F)(F)C(F)(F)C(F)(F)C(F)(F)C(F)F |  | inactive
